The test relates to Chordin-like protein 2 (CHRDL2). The test is described as follows: CHRDL2 small-molecule binders, primary screen, biochemical, small-molecule microarray, 635 nm fluorescence (AID 1126).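 Note: printed compound slides probed with Chrdl2 protein at 4 µg/mL for 1 h at 4 C; score merges 667 nm emission intensity with signal to noise over three replicate slides.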 The conditions noted are these: small-molecule microarray binding, fluorescence 635 nm; higher = more signal.
Regarding `C=CCNC(=O)[C@H]1[C@@H]2C(=O)O[C@@H](c3ccccc3)[C@@H](c3ccccc3)N2[C@@H](c2ccc(O)cc2)[C@]12C(=O)Nc1ccc(C#CC3=CCCCC3)cc12`, the composite z-score worked out at 0.62.

The compound `COC(=O)[C@@]1(Cc2ccccc2)[C@H]2c3cc(C(=O)N4CCCC4)n(Cc4ccc(C(F)(F)F)nc4)c3C[C@H]2CN1C(=O)c1ccccc1` gave a composite z-score of -0.873.

`O=C1OCCC/C=C\[C@H]2OC34C=CCN(Cc5ccccc5)C(=O)[C@H]3N(CCCCCO)C(=O)[C@@H]4C12` (some centres undefined) had a composite z-score of -0.906.

`CN(C)CCCNC(=O)[C@@]1(Cc2ccccc2I)c2ccccc2C(=O)N(Cc2ccccc2)[C@H]1c1ccc(CO)cc1`: the composite z-score amounted to 0.613.

On to `COC(=O)c1c(CC[C@@H](CO)NC(=O)N[C@@H](Cc2ccccc2)Cn2cc(-c3cncn3C)nn2)oc(C(C)=O)c1C(=O)OC`, for which the composite z-score is -0.722.

The compound `CC(c1ccccc1)C(O)C1C=CC2C(=O)N(c3ccccc3)C(=O)C2N1Nc1ccc(C#N)cc1` (centres undefined) showed a composite z-score of -0.34.

In turn, `CC(=O)c1ccc(C(O)C2C=CC3C(=O)N(C)C(=O)C3N2NC(=O)OC(C)(C)C)cc1` (centres undefined) registered a composite z-score of -0.971.

Compound `C=CCC(OC(C)=O)[C@@H]1[C@@H](N(Cc2ccc(-c3ccccc3)cc2)C(=O)c2cccc3ccccc23)c2cc(OCCCO)ccc2N1C(=O)c1ccc2ccccc2c1` (some centres undefined) came in with a composite z-score of -0.52.

Turning to `COC(=O)[C@@H]1N=C(c2ccc(OCCCO)cc2)O[C@@H]1c1ccccc1CN=[N+]=[N-]`, the composite z-score is -0.689.

`CCOC(=O)C1=CC[C@@H](c2ccccc2)N(S(=O)(=O)c2ccc(C)cc2)[C@H]1C#N` gave a composite z-score of -0.232.

In turn, `CC#CCO[Si](C#CCCCCCC)(C(C)C)C(C)C` gave a composite z-score of -2.33.

Take `C=CCC(OC(C)=O)[C@@H]1[C@@H](N(Cc2ccc(-c3ccccc3)cc2)C(=O)c2ccc(C)cc2)c2cc(OCCCO)ccc2N1C(=O)c1ccc2ccccc2c1` (some centres undefined): the composite z-score is 0.0542.

With `COc1ccc(C(O)C2C=CC3C(=O)N(C)C(=O)C3N2Nc2ccc([N+](=O)[O-])cc2[N+](=O)[O-])cc1OCc1ccccc1` (centres undefined), the composite z-score is -0.599.

For the compound `CN1C(=O)C2C=CC(C(O)c3ccc(-c4ccccc4)s3)N(Nc3ccccc3)C2C1=O` (centres undefined), the composite z-score is -0.121.

The compound `N#Cc1ccc(C(O)C2C=CC3C(=O)NC(=O)C3N2Nc2ccccn2)cc1` (centres undefined) gave a composite z-score of 0.31.

The compound `CCCC=C(CCC)[C@@H](NC(=O)c1ccco1)c1ccc(C(=O)OC)cc1` registered a composite z-score of -0.618.

For `COc1ccc([Si](C)(C)[C@@H]2[C@@H](CC(=O)N(CCO)Cc3ccccc3)O[C@]3(C(=O)N(Cc4ccc(N5CCC5=O)cc4)c4ccccc43)[C@H]2C)cc1`, the composite z-score was found to be 0.508.

On to `Cc1ccc(F)cc1S(=O)(=O)N[C@@H]1CCN(Cc2ccc3[nH]ccc3c2)C1`, for which the composite z-score is 0.651.

As for `C=C(/C(=C/C[C@H](OC(=O)c1ccncc1)c1ccccc1OCCO)c1cc(C(=O)OC)ccc1OC)C(C)C`, the composite z-score was 0.33.

With `CCOC(=O)C1=CC[C@@H](c2ccc(F)cc2)N(S(=O)(=O)c2ccc(C)cc2)[C@H]1c1ccc([N+](=O)[O-])cc1`, the composite z-score is -0.493.

Regarding `C=CC[C@@]1(C(=O)N(C)C)N=C(c2ccc(OCCCO)cc2)O[C@@H]1c1ccccc1`, the composite z-score is 0.0028.

As for `CC(C)C(=C=CC[C@@H](O)c1cccc(OCCO)c1)CCO`, the composite z-score stood at 0.55.

For `[N-]=[N+]=NCc1ccccc1C[C@]1(C(=O)N2CCOCC2)N=C(c2ccc(OCCCO)cc2)O[C@H]1c1ccccc1CN=[N+]=[N-]`, the composite z-score is -0.655.

Compound `COc1ccc(NN2C(C(O)c3cc(C(F)(F)F)cc(C(F)(F)F)c3)C=CC3C(=O)N(C4CCCCC4)C(=O)C32)cc1` (centres undefined) registered a composite z-score of 0.0186.

On to `CC=CC(O)C1C=CC2C(=O)N(C)C(=O)C2N1NC(=O)OC(C)(C)C` (centres undefined), for which the composite z-score is 0.204.

Turning to `[N-]=[N+]=NCc1ccccc1[C@@H]1OC(c2ccc(OCCCO)cc2)=N[C@]1(Cc1ccccc1)C(=O)NCc1ccccc1`, the composite z-score was -0.691.

As for `COCCOC(=O)N1C(=O)[C@@]2(c3cc(C#CCCO)ccc31)[C@H](C(=O)N1CCc3cc(OC)c(OC)cc3C1)[C@H]1C(=O)O[C@H](c3ccccc3)[C@H](c3ccccc3)N1[C@@H]2c1ccccc1OCCO`, the composite z-score was 0.855.

`C=CCOC(=O)[C@@H]1[C@H]2C(=O)O[C@H](c3ccccc3)[C@H](c3ccccc3)N2[C@H](c2ccc(OCCOC(=O)[C@H]3C[C@H]4C(=O)NCC(=O)N4[C@H]3c3ccc(O)cc3)cc2)[C@@]12C(=O)Nc1ccc(I)cc12` registered a composite z-score of 0.826.

Regarding `C=CCC(OC(C)=O)[C@@H]1[C@@H](N(Cc2cc3ccccc3o2)C(=O)Cc2ccc(OC)cc2)c2cc(OCCCO)ccc2N1C(=O)Cc1ccc2ccccc2c1` (some centres undefined), the composite z-score was -0.563.
